Among all 370,000 compounds or so, about 2,600 (0.7%) were called active. Shown is part of a subset that was picked to be rich in actives. A number with no mark means an inactive call.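 The calls were made as follows: active = inhibition above a cutoff: mean of compounds within the control limits plus 3 SD of those (cut at about 17% in these data); inactive = the rest.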
These molecules were tested against Sialate O-acetylesterase (Homo sapiens) (UniProt Q9HAT2) (assay: human SIAE inhibitors, primary screen, biochemical, fluorescence polarization, FP-Rh probe, 1536-well HTS (AID 1053197;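 also: 0% = plate median of compound wells and 100% = probe without SIAE protein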)). Settings: SIAE FP-Rh probe binding, at 9.66 µM, hits give high values.
Sequence of Sialate O-acetylesterase (Homo sapiens) (Q9HAT2 whole entry, looked up): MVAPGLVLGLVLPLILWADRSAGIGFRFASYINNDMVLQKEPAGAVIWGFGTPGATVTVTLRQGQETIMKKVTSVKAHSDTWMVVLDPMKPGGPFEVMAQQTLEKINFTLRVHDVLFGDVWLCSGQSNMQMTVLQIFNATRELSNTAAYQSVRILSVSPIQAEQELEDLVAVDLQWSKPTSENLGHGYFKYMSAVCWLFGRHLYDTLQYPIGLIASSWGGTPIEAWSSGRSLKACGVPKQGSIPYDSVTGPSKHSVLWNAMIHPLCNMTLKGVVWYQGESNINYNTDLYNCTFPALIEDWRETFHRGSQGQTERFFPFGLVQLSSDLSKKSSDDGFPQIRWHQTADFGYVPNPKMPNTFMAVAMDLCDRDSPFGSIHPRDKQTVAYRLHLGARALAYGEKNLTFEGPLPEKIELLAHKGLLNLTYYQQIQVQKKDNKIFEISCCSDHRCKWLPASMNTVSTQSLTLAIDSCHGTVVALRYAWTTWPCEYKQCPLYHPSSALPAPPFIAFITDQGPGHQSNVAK

Row | Compound | inhibition
1 | Cc1[nH]c2ccccc2c1C(=O)CN1CC(C)CC(C)C1 (stereo not drawn) | -1.61%
2 | COc1ccccc1N1CCN(c2ccc([N+](=O)[O-])nc2)CC1 | 3.93%
3 | Cc1ccc(CN2CCCCC(NC(=O)C3CCCCC3)C2=O)cc1 (stereo not drawn) | -2.58%
4 | C=CCN1C(=O)[C@@H](CC(=O)NCCCOCCCC)[C@]2(C(=O)OCC)CCCCC/C=C/12 | -0.48%
5 | O=C(NCc1ccco1)/C(=C\c1cccc([N+](=O)[O-])c1)NC(=O)c1ccco1 | -0.85%
6 | COc1ccc(C2CC(c3cccc(OC)c3)=NN2c2ccc(S(N)(=O)=O)cc2)cc1 (stereo not drawn) | 6.8%
7 | O=C(CSc1nc2c(c(=O)[nH]1)CCCC2)N1CCCCC1 | 1.16%
8 | CCOC(=O)c1ccccc1N1C(=O)C2Sc3[nH]c(=O)sc3C(/C=C/c3ccccc3)C2C1=O (stereo not drawn) | 15.9%
9 | Nc1ncnc2c1ncn2[C@@H]1O[C@H](C(=O)N2CCSC2)[C@@H](O)[C@H]1O | 1.67%
10 | COC(=O)[C@]12C[C@H](CC(=O)N3CCN(C(=O)C4CC4)CC3)C(=O)N(CCC3=CCCCC3)C1=C[C@H](C(C)C)O[C@@H]2C1CC1 | 0.92%
11 | COC(=O)[C@]12C[C@H](CC(=O)NCC34CC5CC(CC(C5)C3)C4)C(=O)N(Cc3ccc(Cl)cc3Cl)C1=C[C@H](COCc1ccccc1)O[C@@H]2C | -3.29%
12 | COc1ccc2c(c1)CN1CN(CCc3ccccc3)S(=O)(=O)CC21 (stereo not drawn) | -7.42%
13 | CC(C)C(C#CC1CC1)N(Cc1ccc2c(c1)OCO2)C(N)=NC(=O)/C=C/c1cccc(C(F)(F)F)c1 (stereo not drawn) | -3.05%
14 | Nc1ncnc2c1ncn2[C@@H]1O[C@H](C(=O)N[C@@H](CCc2ccccc2)C(=O)NCC(=O)N2CCOCC2)[C@@H](O)[C@H]1O | 2.34%
15 | COc1cccc(/C=C2\CC3(OC(C)=O)CCCN2C3)c1 (stereo not drawn) | 5.6%
16 | CN(C)S(=O)(=O)c1cccc(C(=O)N/N=C\c2ccco2)c1 | 1.17%
17 | COc1ccc(-c2cc(C(=O)NC(Cc3c[nH]c4ccccc34)C(=O)O)c(C)o2)cc1OC (stereo not drawn) | 17.2% (active)
18 | COc1ccc(C(=O)O)cc1S(=O)(=O)NC1CCN(Cc2ccccc2)CC1 | 0.4%
19 | CCOC(=O)c1nnn(-c2nonc2OC)c1-c1ccccc1 | 1.88%
20 | O=C1CC[C@@]23CCCN2C(=O)CCC[C@H]3[C@H]1Cc1ccccc1 | 4.29%
21 | CCCn1c(O)c(CN2CCCC(C)C2)c(C)c(C#N)c1=O (stereo not drawn) | 43.7% (active)
22 | Cc1nc(CNc2ncnc3ccc(-c4ccc5c(c4)OCO5)cc23)cs1 | -10.9%

Row | Compound | inhibition
23 | CCn1c(SC)nc(O)c(C(c2ccc(OC)c(O)c2)c2c(O)nc(SC)n(CC)c2=O)c1=O | 26.7% (active)
24 | CCC(=O)Nc1ccc2c(c1)C(=O)N(C)[C@@H]1CC[C@@H](CC(=O)NCCc3ccccc3)O[C@H]1CO2 | 1.28%
25 | Cc1nc2cc(NCc3cccs3)ccc2n1C | 82.8% (active)
26 | C=CCN1C(=O)[C@@H](CC(=O)N2CCN(C(=O)OCC)CC2)[C@]2(C(=O)OCC)CCCCC/C=C/12 | 2.29%
27 | O=S1(=O)c2c(NCc3ccco3)cccc2Oc2ccccc2CN1Cc1cn(Cc2cccc(C(F)(F)F)c2)nn1 | -2.9%
28 | Cc1cc2ccccc2n1CCNC(=O)COc1ccc2ccccc2c1 | 27.9% (active)
29 | CC1CC(C)CN(C(=O)CSc2nnc(CSc3ncccn3)n2C)C1 (stereo not drawn) | -4.27%
30 | O=C(CC[C@H]1O[C@@H](n2ccc(=O)[nH]c2=O)[C@H](O)[C@@H]1O)N[C@H](Cc1ccccc1)C(=O)NCCCN1CCCC1=O | 47.1% (active)
31 | CNCC(O)c1ccc(O)c(O)c1 (stereo not drawn) | 4.81%
32 | O=C(Nc1cc(Cl)cc(Cl)c1)OCCN1CCCC12CCC(c1ccccc1)CC2 (stereo not drawn) | -10.1%
33 | CCOC(=O)C1=C(C)NC(SC)=NC1c1ccccc1 (stereo not drawn) | 5.58%
34 | CCCCn1c(N)c(N(CC(C)C)C(=O)CSc2ccc([N+](=O)[O-])cc2)c(=O)[nH]c1=O | 17.8% (active)
35 | O=C(CSc1nc2ccccc2n1Cc1ccccc1Cl)N/N=C\c1c[nH]c2ccccc12 | -8.22%
36 | Oc1ccc(N=Cc2c(O)ccc3ccccc23)cc1 | 21% (active)
37 | Cc1[nH]c2ccccc2c1C(=O)CN1CCCC(C)C1 (stereo not drawn) | -6.16%
38 | Cc1cccc(C2C3=C(CCCC3=O)N=C3c4ccccc4C(=O)C32)c1 (stereo not drawn) | 6.75%
39 | COc1cc(C(=S)NC2CCCCC2)ccc1O | 2.61%
40 | CCn1c(SCC(C)=O)nc2sc3c(c2c1=O)CCCC3 | 0.4%
41 | Cc1cc2ccccn2c1C(=O)c1cccc(F)c1 | 18.5% (active)
42 | COc1ccc(NC(=O)CSc2ccc(-c3ccco3)nn2)c(OC)c1 | 4.03%
43 | Cc1c(C(C)c2ccccc2O)[nH]c2ccccc12 (stereo not drawn) | 3.42%

Source: PubChem BioAssay AID1053197 (The Scripps Research Institute Molecular Screening Center, 2014)
